Source: PubChem BioAssay
Dicer inh – blocks human Dicer maturation of pre-miR-21. Q9UPY3. cat-ELCCA pre-miR-21 Dicer processing, chemiluminescence; stronger effect = higher value. z-score at 25 µM. actives 6% (n = 47,000). AID 1347074; in the data active means z-score above about 3, passing the limit was not always enough;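 further: plate controls were vehicle for no effect and no enzyme for full effect; higher signal means more uncleaved substrate so more Dicer inhibition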
An asterisk follows results filed as active. Only a selection was taken, and hits are over-represented in it overall.

SMILES	Dicer inh
CC(C)C(=O)Nc1nc(NC(=O)C(C)C)nc(-c2ccccc2C(F)(F)F)n1	3.2*
O=C(c1cnn2c1NC(c1ccccc1)CC2C(F)(F)F)N1CCCCC1 (configuration not stated)	0.97
CCOC(=O)CC(=O)CSc1nnc(NC(=O)c2c(F)cccc2F)s1	-1.1
COC(=O)c1cc2c(s1)-c1cc(Cl)ccc1S(=O)(=O)C2	-1.2
CC(C)(C)c1ccc(C(=O)N2CCN(c3cccc4[nH]ccc34)CC2)cc1	0.63
CCOC(=O)c1cc2c(NC(=O)c3cccc(C(F)(F)F)c3)c(C(=O)OCC)sc2nc1C(F)(F)F	0.55
CCCCCC1(C(=O)OCC)CC(C)(c2csc(N)n2)OC1=O (configuration not stated)	-0.97
Clc1cccc(Sc2ccc(-c3ccccn3)s2)c1	-0.72
COc1ccc(OC)c(C2C(C(=O)OC(C)C)=C(C)NC3=C2C(=O)CC(c2ccc(Cl)cc2)C3)c1 (configuration not stated)	0.48
Cc1cc(Cl)ccc1N=C(C#N)C1=C(O)c2ccccc2C1=O	4.8*
CN(C)C(=S)SCc1ccccc1C(=O)Oc1c(Cl)cccc1Cl	3.6*
CCOC(=O)c1cnc(N2CCOCC2)nc1NC(=O)Nc1ccc(Cl)cc1	-0.52
CCOC(=O)c1c(C)c(C#N)c(NC(=O)c2ccccc2)n1-c1ccccc1	-1.4
Cc1cccc(/C=C2\SC(=S)N(/N=C/c3ccc(Cl)cc3Cl)C2=O)c1	-1.4
O=c1c(Cc2ccccc2)c(O)c2ccccc2n1-c1ccccc1	4*
Cc1cc(S(=O)(=O)c2nc3ccc(Cl)cc3s2)c(C)cc1Cl	-2.2
COc1ccc(NC(=O)CSc2c(Cl)c(Cl)cc(Cl)c2Cl)cc1	0.57
CN(C)S(=O)(=O)N1CCc2ccccc2C1	4.9*
O=C(c1ccco1)c1cn(CCOc2ccccc2)c2ccccc12	-0.39
Cc1cc(C)n2c(SC3CCCCC3NS(=O)(=O)c3ccc(Cl)cc3)nnc2n1 (configuration not stated)	3.6*
O=C1CC(/C=C/c2ccccc2)(Nc2ccc(S(=O)(=O)N3CCOCC3)cc2)C(=O)N1C1CCCCC1 (configuration not stated)	-1.3
COc1ccc(C2c3c(oc4ccc(C)cc4c3=O)C(=O)N2c2nc(C)c(C)s2)cc1OC (configuration not stated)	-3.9
Cc1c(Cl)cccc1NC(=S)NNC(=O)CC#N	0.63
O=C1C(=O)C(c2ccccc2)C(=O)C1c1ccccc1 (configuration not stated)	1.6
O=C(Nc1ccccc1)OCc1cc(-c2ccccc2)c(C(F)(F)F)s1	-0.6
SMILES	Dicer inh
C=CCOC(=O)C1=C(C)NC2=C(C(=O)CC(c3ccccc3)C2)C1c1ccc(O)cc1 (configuration not stated)	2.4
Cc1ccc(-c2cc(C(F)F)n3ncc(C(=O)NC4CCCC4)c3n2)cc1	1.5
CCCCCC(=O)Nc1ccc(N2CCN(c3ccc(C(F)(F)F)cn3)CC2)nc1	7.3
CC(C)(C)c1ccc2c(c1)CN(c1cccc(C(=O)O)c1)CO2	-0.89
COc1ccc(Oc2sccc2[N+](=O)[O-])cc1	0.72
CN1CCN(C2Cc3ccccc3Sc3ccc(Cl)cc32)CC1 (configuration not stated)	-0.53
Cc1cc(C)cc(NS(=O)(=O)c2ccc3[nH]c(=O)[nH]c3c2)c1	-0.23
CCOC(=O)c1cc(-c2ccccc2)sc1NC(=O)Nc1ccc(C)cc1	-2.7
Cc1ccc(-c2nnc(-c3ccc(C)cc3)o2)cc1	5.1*
O=C(c1cccnc1)N(c1ccc2oc(=O)sc2c1)S(=O)(=O)c1ccc(Cl)cc1	10*
c1ccc2c(c1)N=C(NNC1=Nc3ccccc3SC1)CS2	3.8*
CSc1sc(-c2nc(C)cs2)c(C)c1-c1cnc(SCC(=O)Nc2cccc(C(F)(F)F)c2)nc1	-0.99
S=C(Nc1ccc(N2CCOCC2)nc1)Nc1cc(Cl)ccc1Cl	0.43
O=C(Oc1c(-c2ccccc2)c(=O)n2c3c(cccc13)CC2)c1ccccc1	-2
CCOC(=O)c1sc(-c2ccc(C(F)(F)F)cc2)nc1O	-0.27
N#C/C(=N\OC(=O)c1ccc(Cl)cc1)S(=O)(=O)c1ccc(Cl)cc1	-3.8
Cc1ccc(-c2nnc(NCc3ccccc3)c3ccccc23)cc1S(=O)(=O)NCc1cccnc1	-1.2
CSc1nnc2c(n1)OC(c1ccccc1OCC(=O)O)Nc1ccccc1-2 (configuration not stated)	4.5*
Cc1nc(-c2c(C(=O)NNC(=O)c3ccc(C(F)(F)F)cc3)noc2C)cs1	1.4
Cc1ccsc1/C=C/C(=O)O/N=C/c1c(Cl)cccc1Cl	-0.4
CC(C)(C)c1cc(C(C)(C)C)n(-c2ccc(N3C(=O)COCC3=O)cc2)n1	-0.08
C=CCOc1ccc(C2c3c(oc4ccccc4c3=O)C(=O)N2c2ccc(C)cn2)cc1OCC (configuration not stated)	2.3
N/C(=N\OC(=O)N1CCOCC1)c1c(Cl)cccc1Cl	-0.1
